This is an account of results in article PMC9911399, “Two distinct binding modes provide the RNA-binding protein RbFox with extraordinary sequence specificity”.

First the molecules themselves.
T1: RBFOX1 RRM RbFoxmut (Fox-RRM*) (Homo sapiens, UniProt Q9NWB1 109-208, R118D;E147R;N151S;E152T)
T1 sequence: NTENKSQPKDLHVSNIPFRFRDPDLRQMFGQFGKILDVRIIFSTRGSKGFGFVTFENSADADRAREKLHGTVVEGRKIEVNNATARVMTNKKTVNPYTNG

B1: AGUUGGC (DNA:RNA)
RNA: GGGAGACCGGAAUUCAGAUUGUCCAGUUGGCUUAAAUCCCGUCGUAGCCACCA
DNA 1: CAATCTGAATTCCGGTCTCCC
DNA 2: TGGTGGCTACGACGGGATT
B2: AAGCUUU (DNA:RNA)
RNA: B1 RNA with G26A, U27G, U28C, G29U, G30U, C31U
DNA 1: CAATCTGAATTCCGGTCTCCC
DNA 2: TGGTGGCTACGACGGGATT
B3: GACCGCU (DNA:RNA)
RNA: B1 RNA with A25G, G26A, U27C, U28C, G30C, C31U
DNA 1: CAATCTGAATTCCGGTCTCCC
DNA 2: TGGTGGCTACGACGGGATT
B4: GCCGCGG (DNA:RNA)
RNA: B1 RNA with A25G, G26C, U27C, U28G, G29C, C31G
DNA 1: CAATCTGAATTCCGGTCTCCC
DNA 2: TGGTGGCTACGACGGGATT
B5: CCUACUC (DNA:RNA)
RNA: B1 RNA with A25C, G26C, U28A, G29C, G30U
DNA 1: CAATCTGAATTCCGGTCTCCC
DNA 2: TGGTGGCTACGACGGGATT
B6: GAAUGUG (DNA:RNA)
RNA: B1 RNA with A25G, G26A, U27A, G30U, C31G
DNA 1: CAATCTGAATTCCGGTCTCCC
DNA 2: TGGTGGCTACGACGGGATT
B7: GCGAUUG (DNA:RNA)
RNA: GGGAGACCGGAAUUCAGAUUGUCCGCGAUUGUUAAAUCCCGUCGUAGCCACCA
DNA 1: CAATCTGAATTCCGGTCTCCC
DNA 2: TGGTGGCTACGACGGGATT
B8: GCGCGAA (DNA:RNA)
RNA: B7 RNA with A28C, U29G, U30A, G31A
DNA 1: CAATCTGAATTCCGGTCTCCC
DNA 2: TGGTGGCTACGACGGGATT
B9: GCGAAUG (DNA:RNA)
RNA: B7 RNA with U29A
DNA 1: CAATCTGAATTCCGGTCTCCC
DNA 2: TGGTGGCTACGACGGGATT
B10: GAACGUC (DNA:RNA)
RNA: B1 RNA with A25G, G26A, U27A, U28C, G30U
DNA 1: CAATCTGAATTCCGGTCTCCC
DNA 2: TGGTGGCTACGACGGGATT
B11: GAUUGUG (DNA:RNA)
RNA: B1 RNA with A25G, G26A, G30U, C31G
DNA 1: CAATCTGAATTCCGGTCTCCC
DNA 2: TGGTGGCTACGACGGGATT
B12: GCGAACG (DNA:RNA)
RNA: B7 RNA with U29A, U30C
DNA 1: CAATCTGAATTCCGGTCTCCC
DNA 2: TGGTGGCTACGACGGGATT
B13: CGAUGUG (DNA:RNA)
RNA: B1 RNA with A25C, U27A, G30U, C31G
DNA 1: CAATCTGAATTCCGGTCTCCC
DNA 2: TGGTGGCTACGACGGGATT
B14: GCGACCG (DNA:RNA)
RNA: B7 RNA with U29C, U30C
DNA 1: CAATCTGAATTCCGGTCTCCC
DNA 2: TGGTGGCTACGACGGGATT
B15: GCGAAUC (DNA:RNA)
RNA: B7 RNA with U29A, G31C
DNA 1: CAATCTGAATTCCGGTCTCCC
DNA 2: TGGTGGCTACGACGGGATT
B16: GCGAAUU (DNA:RNA)
RNA: B7 RNA with U29A, G31U
DNA 1: CAATCTGAATTCCGGTCTCCC
DNA 2: TGGTGGCTACGACGGGATT
B17: GCGAACC (DNA:RNA)
RNA: B7 RNA with U29A, U30C, G31C
DNA 1: CAATCTGAATTCCGGTCTCCC
DNA 2: TGGTGGCTACGACGGGATT
B18: GAUUAAU (DNA:RNA)
RNA: B1 RNA with A25G, G26A, G29A, G30A, C31U
DNA 1: CAATCTGAATTCCGGTCTCCC
DNA 2: TGGTGGCTACGACGGGATT
B19: UUGCUUC (DNA:RNA)
RNA: B7 RNA with G25U, C26U, A28C, G31C
DNA 1: CAATCTGAATTCCGGTCTCCC
DNA 2: TGGTGGCTACGACGGGATT
B20: AGAGUCA (DNA:RNA)
RNA: B1 RNA with U27A, U28G, G29U, G30C, C31A
DNA 1: CAATCTGAATTCCGGTCTCCC
DNA 2: TGGTGGCTACGACGGGATT

Where a chain is given by its changes, count along the chain named. The full ranking holds about 16,000 sequences; the median of “ka relative to ugcaugu” is about 0.096, and the highest 2% start at about 0.35. Shown is part of a subset that was picked to be rich in the highest values.

The experiment concerns the target T1, RBFOX1 RRM RbFoxmut (Fox-RRM*). As to the kind of experiment: EMSA; HiTS-Eq, 1 nM pool, 10 min; buffer printed only for the single-RNA assays: 10 mM Tris pH 7.5, 150 mM NaCl, 3.4 mM EDTA, 0.001% NP-40, 30 C. The conditions noted are these: tags: His6 N-terminal (pET28a); label: 5' 32P. The essentials: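 Purified RbFox RRM, wild type or mutant, was incubated for 10 min in 50 µL with 1 nM of a 5′-radiolabelled RNA pool carrying 7 randomized nucleotides, whose flanks were annealed to DNA oligonucleotides, over a series of increasing protein concentrations. Unbound RNA was resolved on 8% native PAGE, cut out, reverse-transcribed, barcoded by PCR and sequenced on an Illumina HiSeq 2500. Relative association constants were derived from changes in read counts for each RNA species versus the control reaction and normalised to the cognate motif.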
For B1, the binding signal was 0.107 KA relative to UGCAUGU.
As for B2, the figure is 0.0764 KA relative to UGCAUGU; as for B3, 0.0966 KA relative to UGCAUGU; as for B4, 0.0996 KA relative to UGCAUGU.
As for B5, the figure is 0.0423 KA relative to UGCAUGU; as for B6, 1.27 KA relative to UGCAUGU; as for B7, 0.206 KA relative to UGCAUGU.
As for B8, the figure is 0.104 KA relative to UGCAUGU; as for B9, 1.44 KA relative to UGCAUGU.
Turning to B10, the binding signal was 0.102 KA relative to UGCAUGU.
The result for B11 reads 0.249 KA relative to UGCAUGU; that for B12, 0.354 KA relative to UGCAUGU; that for B13, 0.151 KA relative to UGCAUGU.
As for B14, the figure is 0.111 KA relative to UGCAUGU; as for B15, 0.385 KA relative to UGCAUGU.
The result for B16 reads 0.113 KA relative to UGCAUGU.
With B17, the binding signal is 0.0798 KA relative to UGCAUGU.
As for B18, the figure is 0.0998 KA relative to UGCAUGU.
On to B19, for which the binding signal is 0.157 KA relative to UGCAUGU.
As for B20, the binding signal was 0.106 KA relative to UGCAUGU.
